Our source for the growth values is PubChem BioAssay (NCI).

This is part of a sample that, as a whole, favours compounds with a hit. Of some 83,000 tested, about 20% had one in any assay.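 Growth was measured after 48 h exposure to one concentration of compound in 96-well plates. Values under 10 count as active.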 A number with no mark means an inactive call. The source made the active and inactive calls.

Some test systems named below: NCI-H23 lung; NCI-H226 lung; NCI-H322M lung; HOP-62 NSCLC; NCI-H460 lung; HOP-92 NSCLC; NCI-H522 lung; A549/ATCC NSCLC; 786-0 renal; COLO 205 colon; DU-145 prostate; K-562 leukemia; MALME-3M melanoma; MDA-MB-231 breast; RXF 393 renal; SF-268 CNS; SF-295 CNS; SF-539 CNS; UACC-257 melanoma; M14 melanoma.
Holding throughout (experiment): NCI-60 one-dose screen, 48 h (100 = growth as untreated, 0 = no growth, -100 = all killed)
What all share (details): 10 µM unless noted

Turning to `CN(C)c1cc(NN=C(c2ccc(O)cc2)c2ccc(O)cc2)c([N+](=O)[O-])cc1[N+](=O)[O-]`, the growth with NCI-H23 lung was 41%; in the test on NCI-H226 lung, 98.7%; with NCI-H322M lung it was 117%; in the test with HOP-62 NSCLC, 58%; with NCI-H460 lung it was 30.4%; in the test with HOP-92 NSCLC, 73%. The growth is 1.73% (active) in the test with NCI-H522 lung; 13.2% in the test on A549/ATCC NSCLC; 16.7% in the test on 786-0 renal; 89.5% in the test on COLO 205 colon; 96.8% in the test with DU-145 prostate; 118% in the test with K-562 leukemia. In addition, the growth in the test with MALME-3M melanoma is 153%; in the test on MDA-MB-231 breast, 81.8%; in the test on RXF 393 renal, 0.652% (active); with SF-268 CNS, 81.5%; with SF-295 CNS, 79.3%; with SF-539 CNS, 74.9%. Besides, the growth in the test with UACC-257 melanoma is 25.1%; in the test with M14 melanoma it was 48.2%.

Turning to `CSc1nc2c(c(=O)n1C)C1(C(=O)N(Cc3ccccc3)c3ccccc31)c1c(nc(SC)n(C)c1=O)N2`, the growth is 92.9% in the test on NCI-H23 lung; 74.3% with NCI-H226 lung; 95.5% in the test on NCI-H322M lung; 84% in the test on HOP-62 NSCLC; 87.2% with NCI-H460 lung; 93.2% in the test with HOP-92 NSCLC. Besides, the growth in the test with NCI-H522 lung is 73.9%; in the test on A549/ATCC NSCLC, 68.5%; with 786-0 renal it was 113%; with COLO 205 colon, 105%; in the test with DU-145 prostate, 92.7%; with K-562 leukemia, 89.8%. Also, the growth in the test on MALME-3M melanoma is 94%; with MDA-MB-231 breast, 77.6%; in the test with RXF 393 renal it was 88.3%; with SF-268 CNS it was 97.2%; in the test on SF-295 CNS, 85.3%; in the test on SF-539 CNS, 106%. Also, the values for the growth in the test with UACC-257 melanoma and in the test with M14 melanoma were 75.1% and 99.7%, respectively.

Consider `O=C1C(Cl)=C(Nc2ccc3cn[nH]c3c2)C(=O)c2ccccc21`, for which the growth with NCI-H23 lung was -70.1% (active); in the test with NCI-H226 lung, -4.83% (active); in the test on NCI-H322M lung, -27.4% (active); with HOP-62 NSCLC it was -6.04% (active); in the test with NCI-H460 lung, 4.67% (active); in the test on HOP-92 NSCLC it was -80.4% (active). The growth was -84.7% (active) in the test on NCI-H522 lung; 39.7% with A549/ATCC NSCLC; -99.4% (active) with 786-0 renal; -85.5% (active) in the test on COLO 205 colon; -100% (active) in the test with DU-145 prostate; -50% (active) with K-562 leukemia. The growth was -88.7% (active) with MALME-3M melanoma; -50.3% (active) in the test with MDA-MB-231 breast; -95.9% (active) in the test on RXF 393 renal; -98.7% (active) in the test on SF-268 CNS; 5.88% (active) in the test with SF-295 CNS; 10.5% in the test with SF-539 CNS. Also, the growth with UACC-257 melanoma is 19.3%; with M14 melanoma, -83.8% (active).

For the compound `CC(C)(C)c1cc(C(=O)Nc2ccccc2C(=O)NCCN)cc(C(C)(C)C)c1`, the growth is 79.9% in the test on NCI-H23 lung; 78.3% in the test with NCI-H226 lung; 21.9% in the test with NCI-H322M lung; 67.8% with HOP-62 NSCLC; -55.2% (active) in the test with NCI-H460 lung; 19.6% with HOP-92 NSCLC. For the same compound, the growth in the test with NCI-H522 lung is 16.1%; with A549/ATCC NSCLC, 7.64% (active); with 786-0 renal, -35.7% (active); in the test with COLO 205 colon it was -76.6% (active); in the test with DU-145 prostate, 15.8%; in the test with K-562 leukemia, -11.2% (active). Moreover, the growth was 47.7% with MALME-3M melanoma; -69.4% (active) with MDA-MB-231 breast; -89.3% (active) in the test with RXF 393 renal; 57.5% in the test with SF-268 CNS; -69.4% (active) in the test on SF-295 CNS; 63.4% in the test on SF-539 CNS. Further, the growth in the test with UACC-257 melanoma was 63.2%; in the test with M14 melanoma, -73.9% (active).

In the case of `CCCCCCNC(=O)Nc1ncnc2c1ncn2-c1ccccc1`, the growth in the test on NCI-H23 lung is 98%; in the test on NCI-H226 lung it was 93.8%; in the test on NCI-H322M lung it was 94.9%; in the test with HOP-62 NSCLC it was 77.6%; in the test with NCI-H460 lung it was 102%; in the test on HOP-92 NSCLC it was 89.3%. For the same compound, the growth is 82.5% in the test on NCI-H522 lung; 88% in the test with A549/ATCC NSCLC; 85.5% with 786-0 renal; 88.8% with COLO 205 colon; 108% with DU-145 prostate; 106% in the test with K-562 leukemia. Besides, the growth was 115% in the test with MALME-3M melanoma; 92.8% in the test on MDA-MB-231 breast; 106% with RXF 393 renal; 103% in the test with SF-268 CNS; 90.1% with SF-295 CNS; 94% in the test on SF-539 CNS. Besides, the figures for the growth in the test on UACC-257 melanoma and with M14 melanoma were 105% and 104%, respectively.

Regarding `Cc1ccc(Cn2c(O)c(N=NC(=O)c3ccc(S(N)(=O)=O)cc3)c3ccccc32)cc1`, the growth in the test on NCI-H23 lung is 101%; in the test on NCI-H226 lung, 93.9%; with NCI-H322M lung, 99.1%; with HOP-62 NSCLC, 106%; with NCI-H460 lung, 104%; with HOP-92 NSCLC, 106%. Besides, the growth is 97.3% with NCI-H522 lung; 93.8% in the test on A549/ATCC NSCLC; 105% in the test with 786-0 renal; 115% with COLO 205 colon; 107% in the test with DU-145 prostate; 99.2% with K-562 leukemia. Besides, the growth in the test with MALME-3M melanoma was 97.1%; in the test on MDA-MB-231 breast it was 97.2%; in the test on RXF 393 renal it was 91.2%; in the test with SF-268 CNS, 98.6%; with SF-295 CNS it was 101%; in the test on SF-539 CNS, 108%. In addition, the growth is 98% with UACC-257 melanoma and 112% with M14 melanoma.

For the compound `CC[C@]12C=CCN3CC[C@@]4(c5ccc(OC)cc5N(C)[C@H]4[C@@](O)(C(=O)OC)[C@@H]1OC(=O)CCC(=O)N[C@H](Cc1c[nH]c4ccccc14)C(=O)OC)[C@@H]32`, the growth is -28% [100 µM] (active) in the test on NCI-H23 lung; -37.2% [100 µM] (active) in the test with NCI-H226 lung; -53.9% [100 µM] (active) with NCI-H322M lung; -7.11% [100 µM] (active) in the test with HOP-62 NSCLC; -65.7% [100 µM] (active) in the test on NCI-H460 lung; -56.7% [100 µM] (active) with HOP-92 NSCLC. Moreover, the growth was -16.2% [100 µM] (active) in the test on NCI-H522 lung; -30.9% [100 µM] (active) in the test with A549/ATCC NSCLC; -47.1% [100 µM] (active) in the test on 786-0 renal; 0.36% [100 µM] (active) in the test with COLO 205 colon; -49.9% [100 µM] (active) in the test with DU-145 prostate; 5.85% [100 µM] (active) in the test on K-562 leukemia. In addition, the growth in the test with MALME-3M melanoma is -68.8% [100 µM] (active); in the test with MDA-MB-231 breast, -71% [100 µM] (active); with RXF 393 renal, -60.6% [100 µM] (active); with SF-268 CNS, -43% [100 µM] (active); in the test on SF-295 CNS, -38.4% [100 µM] (active); in the test with SF-539 CNS, -57.1% [100 µM] (active). In addition, the growth with UACC-257 melanoma is -29.2% [100 µM] (active); in the test on M14 melanoma it was -32.8% [100 µM] (active).

As for `Cc1ccc2c(n1)C(=O)C(Cl)=C(Nc1ccc(N3CCN(C)CC3)cc1)C2=O`, the growth with NCI-H23 lung is 16.7%; in the test on NCI-H226 lung, 105%; with NCI-H322M lung, 97.3%; with HOP-62 NSCLC, 63.7%; in the test with NCI-H460 lung, 97.2%; in the test with HOP-92 NSCLC, -86.3% (active). Moreover, the growth with NCI-H522 lung was -63.8% (active); in the test on A549/ATCC NSCLC, 97.6%; with 786-0 renal, 52.2%; with COLO 205 colon, 82.5%; in the test on DU-145 prostate, -18.7% (active); in the test on K-562 leukemia it was -12.3% (active). The growth in the test on MALME-3M melanoma is -75.5% (active); with MDA-MB-231 breast, -62.8% (active); with RXF 393 renal, 62.8%; in the test on SF-268 CNS, 77.7%; in the test with SF-295 CNS, 99.4%; with SF-539 CNS it was -24.5% (active). For the same compound, the figures for the growth in the test with UACC-257 melanoma and with M14 melanoma were 57.2% and 73.8%, respectively.
